In PubChem BioAssay AID1159580 (chemical genetic matrix, 2015):
Values joined by “and” are separate entries in the source; they are usually repeats but may differ in a detail not shown here. Equal values may be shown once. About 2,000 (36%) of roughly 5,500 compounds were called active. Roughly 18% stayed inconclusive and do not appear here. No stated cut-off is given here; in the data, active means normalized growth mostly below about 0.91 (no sharp cut-off); inconclusive means no clear call, values can overlap the other calls; inactive means mostly above about 0.92. The list shows a part of the results.

Assay: chemical genetic growth profiling, strain panel (AID 1159580);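 further: tested at 20 µM; growth read once vehicle control cultures reached saturation at 30 °C; 1 = growth at the plate median or of vehicle wells; lower values mean less growth of the strain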
Conditions: growth OD
[1] = S. cerevisiae deletion strains, locus YAL013W, strain DEP1, active compounds read low
[2] = S. cerevisiae deletion strains, locus YAL040C, strain CLN3, active compounds read low
[3] = S. cerevisiae deletion strains, locus YCL061C, strain MRC1 (second series), active compounds read low
[4] = S. cerevisiae deletion strains, locus YDR150W, strain NUM1, active compounds read low
[5] = S. cerevisiae deletion strains, locus YDR363W, strain ESC2, active compounds read low
[6] = S. cerevisiae deletion strains, locus YER002W, strain NOP16, active compounds read low
[7] = S. cerevisiae deletion strains, locus YGR229C, strain SMI1, active compounds read low
[8] = S. cerevisiae deletion strains, locus YHR030C, strain SLT2, active compounds read low
[9] = S. cerevisiae deletion strains, locus YHR079C, strain IRE1, active compounds read low
[10] = S. cerevisiae deletion strains, locus YJL095W, strain BCK1, active compounds read low
[11] = S. cerevisiae deletion strains, locus YJR066W, strain TOR1, active compounds read low
[12] = S. cerevisiae deletion strains, locus YLR113W, strain HOG1, active compounds read low
[13] = S. cerevisiae deletion strains, locus YMR307W, strain GAS1, active compounds read low
[14] = S. cerevisiae deletion strains, locus YNL175C, strain NOP13, active compounds read low
[15] = S. cerevisiae deletion strains, locus YNL183C, strain NPR1, active compounds read low
[16] = S. cerevisiae deletion strains, locus YNL197C, strain WHI3, active compounds read low
[17] = S. cerevisiae deletion strains, locus YNL224C, strain SQS1, active compounds read low
[18] = S. cerevisiae deletion strains, locus YOR083W, strain WHI5 (second series), active compounds read low
[19] = S. cerevisiae deletion strains, locus YOR231W, strain MKK1, active compounds read low
[20] = S. cerevisiae deletion strains, locus YPL055C, strain LGE1, active compounds read low
[21] = S. cerevisiae deletion strains, locus YPL256C, strain CLN2, active compounds read low

Measured: normalized growth

C[N+](C)(C)CCCCCC[N+](C)(C)C
inactive: [1] 1.01 | [2] 0.978 and 0.988 | S. cerevisiae deletion strains, locus YBR021W, strain FUR4, active compounds read low 0.997 | S. cerevisiae deletion strains, locus YBR229C, strain ROT2, active compounds read low 0.995 | S. cerevisiae deletion strains, locus YCL029C, strain bik1, active compounds read low 0.988 | [3] 1.01 and 1 | S. cerevisiae deletion strains, locus YDL035C, strain GPR1, active compounds read low 1 | S. cerevisiae deletion strains, locus YDL074C, strain BRE1, active compounds read low 1.07 | S. cerevisiae deletion strains, locus YDL101C, strain DUN1, active compounds read low 0.993 | S. cerevisiae deletion strains, locus YDL134C, strain PPH21, active compounds read low 0.98 | S. cerevisiae deletion strains, locus YDL185W, strain tfp1, active compounds read low 0.984 | S. cerevisiae deletion strains, locus YDL192W, strain arf1, active compounds read low 0.98 | S. cerevisiae deletion strains, locus YDR101C, strain arx1, active compounds read low 1.03 | [4] 1 and 0.998 | S. cerevisiae deletion strains, locus YDR162C, strain NBP2, active compounds read low 0.985 | S. cerevisiae deletion strains, locus YDR318W, strain mcm21, active compounds read low 0.984 | [5] 1.01 and 0.998 | S. cerevisiae deletion strains, locus YDR388W, active compounds read low 0.982 | S. cerevisiae deletion strains, locus YDR502C, strain sam2, active compounds read low 0.985 | S. cerevisiae deletion strains, locus YEL061C, strain CIN8, active compounds read low 0.993 | [6] 1.03 and 1 | S. cerevisiae deletion strains, locus YER110C, active compounds read low 0.979 | S. cerevisiae deletion strains, locus YER155C, strain BEM2, active compounds read low 0.998 | S. cerevisiae deletion strains, locus YER167W, strain BCK2, active compounds read low 0.994 | S. cerevisiae deletion strains, locus YGL078C, strain dbp3, active compounds read low 0.981 | S. cerevisiae deletion strains, locus YGL086W, strain mad1, active compounds read low 1.02 | S. cerevisiae deletion strains, locus YGL248W, strain PDE1, active compounds read low 1 | S. cerevisiae deletion strains, locus YGR078C, strain PAC10, active compounds read low 1.03 and 0.99 | S. cerevisiae deletion strains, locus YGR135W, strain pre9, active compounds read low 0.95 | [7] 0.99 | S. cerevisiae deletion strains, locus YGR252W, strain gcn5, active compounds read low 0.948 | [8] 0.987 and 1.05 | S. cerevisiae deletion strains, locus YHR079C, strain IRE1 (second series), active compounds read low 0.993 | [9] 1.04 | S. cerevisiae deletion strains, locus YHR094C, strain hxt1, active compounds read low 0.987 | S. cerevisiae deletion strains, locus YHR129C, strain ARP1, active compounds read low 0.988 | S. cerevisiae deletion strains, locus YHR200W, strain rpn10, active compounds read low 0.989 | S. cerevisiae deletion strains, locus YIL066C, strain RNR3, active compounds read low 0.994 | S. cerevisiae deletion strains, locus YIL073C, strain SPO22, active compounds read low 0.953 | S. cerevisiae deletion strains, locus YIL125W, strain kgd1, active compounds read low 1 | S. cerevisiae deletion strains, locus YIR030C, strain dcg1, active compounds read low 0.985 | [10] 1 and 1.05 | S. cerevisiae deletion strains, locus YJL134W, strain LCB3, active compounds read low 0.989 | S. cerevisiae deletion strains, locus YJL168C, strain set2, active compounds read low 1 | S. cerevisiae deletion strains, locus YJL187C, strain SWE1 (second series), active compounds read low 0.999 | S. cerevisiae deletion strains, locus YJR043C, strain POL32, active compounds read low 1 | [11] 0.96 | S. cerevisiae deletion strains, locus YJR075W, strain HOC1, active compounds read low 0.998 and 1.01 | S. cerevisiae deletion strains, locus YKL009W, strain mrt4, active compounds read low 0.99 | S. cerevisiae deletion strains, locus YKL068W, active compounds read low 0.988 | S. cerevisiae deletion strains, locus YKL085W, strain MDH1 (second series), active compounds read low 0.998 | S. cerevisiae deletion strains, locus YKL085W, strain MDH1, active compounds read low 0.998 | S. cerevisiae deletion strains, locus YKL190W, strain CNB1, active compounds read low 1.01 | S. cerevisiae deletion strains, locus YKR001C, strain vps1, active compounds read low 1 | S. cerevisiae deletion strains, locus YLR039C, strain RIC1, active compounds read low 1 | S. cerevisiae deletion strains, locus YLR058C, strain SHM2, active compounds read low 0.987 | S. cerevisiae deletion strains, locus YLR102C, strain apc9, active compounds read low 0.987 | [12] 1.1 | S. cerevisiae deletion strains, locus YLR262C, strain YPT6, active compounds read low 0.97 | S. cerevisiae deletion strains, locus YLR268W, strain sec22, active compounds read low 0.99 | S. cerevisiae deletion strains, locus YLR330W, strain CHS5, active compounds read low 0.99 | S. cerevisiae deletion strains, locus YLR342W, strain FKS1 (second series), active compounds read low 0.976 | S. cerevisiae deletion strains, locus YLR371W, strain rom2, active compounds read low 0.988 | S. cerevisiae deletion strains, locus YLR418C, strain cdc73, active compounds read low 0.946 | S. cerevisiae deletion strains, locus YML016C, strain PPZ1, active compounds read low 0.99 | S. cerevisiae deletion strains, locus YML032C, strain rad52, active compounds read low 1 | S. cerevisiae deletion strains, locus YML124C, strain tub3, active compounds read low 0.995 | S. cerevisiae deletion strains, locus YMR078C, strain ctf18, active compounds read low 0.983 | S. cerevisiae deletion strains, locus YMR223W, strain ubp8, active compounds read low 0.964 | S. cerevisiae deletion strains, locus YMR263W, strain SAP30, active compounds read low 1.01 and 0.998 | [13] 0.96 and 1.01 | S. cerevisiae deletion strains, locus YNL067W, strain RPL9B, active compounds read low 1.01 | S. cerevisiae deletion strains, locus YNL128W, strain TEP1, active compounds read low 0.992 and 1.01 | S. cerevisiae deletion strains, locus YNL153C, strain GIM3, active compounds read low 1.03 and 1.01 | [14] 0.99 and 1.02 | [15] 1.01 | [16] 0.999 and 1.02 | [17] 0.994 and 1.04 | S. cerevisiae deletion strains, locus YNL233W, strain BNI4, active compounds read low 1.01 | S. cerevisiae deletion strains, locus YNL250W, strain rad50, active compounds read low 0.957 | S. cerevisiae deletion strains, locus YNL271C, strain bni1, active compounds read low 0.984 | S. cerevisiae deletion strains, locus YNL298W, strain CLA4, active compounds read low 0.981 | S. cerevisiae deletion strains, locus YNL307C, strain MCK1, active compounds read low 0.985 | S. cerevisiae deletion strains, locus YNL322C, strain KRE1, active compounds read low 0.998 and 0.995 | S. cerevisiae deletion strains, locus YNR052C, strain pop2, active compounds read low 0.987 | S. cerevisiae deletion strains, locus YOL006C, strain TOP1, active compounds read low 1.06 | S. cerevisiae deletion strains, locus YOL012C, strain htz1 1.51 | S. cerevisiae deletion strains, locus YOL147C, strain pex11, active compounds read low 0.99 | S. cerevisiae deletion strains, locus YOR061W, strain CKA2, active compounds read low 0.995 | S. cerevisiae deletion strains, locus YOR069W, strain VPS5, active compounds read low 0.987 | [18] 0.968 and 0.999 | S. cerevisiae deletion strains, locus YOR136W, strain idh2, active compounds read low 0.994 | S. cerevisiae deletion strains, locus YOR144C, strain elg1, active compounds read low 0.993 | S. cerevisiae deletion strains, locus YOR184W, strain ser1, active compounds read low 0.988 | [19] 1.09 | S. cerevisiae deletion strains, locus YOR316C, strain cot1, active compounds read low 0.988 | [20] 1.04 | [21] 1.05 | S. cerevisiae deletion strains, locus YPR119W, strain clb2, active compounds read low 0.997 | S. cerevisiae deletion strains, locus YPR141C, strain kar3, active compounds read low 0.98 | S. cerevisiae deletion strains, locus YPR163C, strain tif3, active compounds read low 1.01 | S. cerevisiae deletion strains, locus YPR167C, strain met16, active compounds read low 0.983 | S. cerevisiae deletion strains, strain wtn01, active compounds read low 0.982 | S. cerevisiae strains, strain wild type, active compounds read low 0.995

C[N+](C)(C)CCCCCCCCCC[N+](C)(C)C
inactive: [1] 1 | [2] 1 | [3] 1 | [4] 0.989 | [5] 1.02 | [6] 0.995 | [7] 1.04 | [8] 0.973 | [9] 1.01 | [10] 1 | [11] 0.963 | [12] 1.01 | [13] 0.998 | [14] 1.01 | [15] 0.948 | [16] 1.03 | [17] 0.983 | [18] 0.95 | [19] 0.995 | [20] 1.02 | [21] 1.12
